# BCR signal inh: inhibitors of chronic active B-cell receptor signaling; ABC-DLBCL IkBa-CBG/CBR reporter, luminescence ratio, 4 h; Potency, µM (doses to about 46.1 µM), for inactives: top-dose activity change, negative = inhibition, most hits filed as inhibitors; hit rate 0.05% among 340,000; AID 493014; active means well fitted inhibition curve with a large enough effect in the signal ratio, with a control signal flat, not every such curve was filed as active; inconclusive means small, poorly fitted or top-dose-only effect, or effect the other way, or a change in a side signal; the % refers to the signal ratio;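 further: potency means the concentration at half of the fitted maximal effect; plate controls were basal doxycycline-induced cells for no effect and cells given 10 µM MG132 for full effect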
#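 Compounds up to 46 uM were incubated four hours with TMD8 cells whose green CBG68 luciferase is fused to IkappaBalpha; red CBR luminescence normalised the signal, and concentration-effect curves were fitted to fusion, red and ratio data.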
# DT40 TDP1 CPT: DT40-hTDP1 cell growth loss with CPT; chicken DT40 Tdp1-/-;hTDP1 cells + 20 nM CPT, ATP luminescence, 48 h; Potency, µM (doses to about 46.2 µM), for inactives: top-dose activity change, negative = growth inhibition, usual class: inhibitors; AID 686979; hit rate 12% among 420,000; further: potency means the concentration at half of the fitted maximal effect; on the % scale 0 is the no-effect control and ±100 the full control effect; nearly all actives have a fitted effect of over 55% in size
#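 Chicken DT40 Tdp1-/- cells complemented with human TDP1, 400 cells/well, exposed to compounds plus 20 nM camptothecin for at least 48 h at 37 C; viability read as ATP content by CellTiter-Glo luminescence.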
# SW480 rerep: DNA re-replication induction in SW480 cells. hit rate 1.8% among 340,000. Potency, µM (series often up to 46.1 µM), without a hit: at the top dose re-replication activation, usual class: activators. SW480 DNA re-replication, Hoechst DNA content imaging, 48 h; further: potency means the concentration at half of the fitted maximal effect; % of control where 0% means no effect; nearly all actives have a fitted effect of over 55% in size
#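 Quantitative HTS format with DMSO vehicle controls; 48 hr drug incubation at 37 C, then 40 min Hoechst staining and scanning imager measurement at 405 nm excitation.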
# IL-1B inflam inh: inhibitors of inflammasome signaling (IL-1 beta secretion) | THP-1 LPS/ATP IL-1B secretion, AlphaLISA, 16 h; hits give low values | activity change, % at 57.5 µM | hit rate 4.7% among 360,000 | AID 743279; in the data active means activity change below about -50%; inconclusive means mostly about -30% to -49%; further: on the % scale 0 is the no-effect control and ±100 the full control effect
#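 Secreted IL-1B measured by AlphaLISA bead assay after 16 h compound exposure of THP-1 cells; compounds (final up to 57.5 uM) added 1 h before LPS (250 ng/mL) and ATP (1.25 mM) stimulation; lower signal means less secretion.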
# MCF10A rerep: DNA re-replication induction in MCF 10a cells. MCF 10A DNA re-replication, Hoechst nuclear intensity, 48 h. Potency, µM (titrated, usually from 46.1 µM), for inactives: at the top dose activity, positive = re-replication, most hits filed as activators. hit rate 2.9% among 350,000; further: potency means the concentration at half of the fitted maximal effect; % of control where 0% means no effect; nearly all actives have a fitted effect of over 50% in size
# TDP1 cell noCPT: qHTS for Inhibitors of human tyrosyl-DNA phosphodiesterase 1 (TDP1): qHTS in cells in absence of CPT; Potency, µM (titrated, usually from 46.2 µM), without a hit: at the highest dose activity change, negative = growth inhibition, usual class: inhibitors; AID 686978, 2013; DT40 Tdp1-/- hTDP1 cells, no CPT, ATP luminescence, 48 h; hit rate 15% among 420,000; further: potency means the concentration at half of the fitted maximal effect; on the % scale 0 is the no-effect control and ±100 the full control effect; nearly all actives have a fitted effect of over 55% in size
#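 No-CPT arm: Tdp1-/-;hTDP1 DT40 cells (400/well) plus compounds, incubated ≥48 hr at 37 °C. Readout CellTiter-Glo luminescence.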
# Numbers without * were called inactive; ? = inconclusive; / = not tested or not shown; ! = not confirmed by another sample; [ ] = another dose, or the depositor's remark. Compounds with a hit are over-represented: about 19% of the library has one in this group of screens. Unless noted, the call rests on the fitted dose curve; in most records, active means well fitted curve in the direction sought with a large enough effect; inconclusive means small, poorly fitted or top-dose-only effect, or another doubt; inactive means no such curve, though single readings can be large; an effect the other way counts as inactive or inconclusive.
SMILES,BCR signal inh,DT40 TDP1 CPT,SW480 rerep,IL-1B inflam inh,MCF10A rerep,TDP1 cell noCPT
C=C1C(=O)[C@@]23C[C@H]4[C@@H]5[C@@]6(C)CCC[C@@]57[C@@H]2[C@@H](O)[C@@H]1C[C@H]3[C@H]7N4C6,/,4.6µM*,?,-108*,15µM*,4.1µM*
O=c1[nH]c(=O)n(Cc2ccco2)c(O)c1C=NCc1cccs1,/,2%,-1%,-15,6%,-14%
O=C(C(=C1N(Cc2ccc(Cl)nc2)CCN1Cc1ccc(Cl)nc1)[N+](=O)[O-])C(Cl)Cl,-10%,?,20%,-71*,?,16µM*
COc1ccc(-n2nnnc2C(CCc2ccccc2)N2CCC3(CC2)C(=O)NCN3c2ccccc2)cc1 (configuration not stated),/,?,/,-67*,/,?
CN1CC=C(/C=C/c2ccc(-c3ccccc3)cc2)CC1,-2%,15µM*,6%,?,16µM*,12µM*
CCOP(=O)(OCC)C1(O)C(=O)Nc2ccc(Br)cc21 (configuration not stated),-1%,?,-5%,33,12%,16µM*
CC(C)(C)c1ccc(O)c(N=Cc2c(O)ccc3ccccc23)c1,-2%,26µM*,?,79,?,16µM*
O=c1c2ccccc2[nH]c(=S)n1-c1ccc2c(c1)OCCO2,?,-15%,30%,11,1%,-10%
Cc1sc2c(c1C)C(=O)NC(c1ccccc1F)N2 (configuration not stated),?,?,2%,1,13%,?
CCC(=O)c1c(O)n(C2CCCCCC2)c(=O)[nH]c1=O,-2%,6.5µM*,4%,1,12%,16µM*
C[C@H]1CCC[C@@H](O)CCC/C=C/c2cc(O)cc(O)c2C(=O)O1,?,?,?,?,10µM*,21µM*
COc1cccc2cc(-c3cc(=O)oc4ccc(OC(=O)N(C)C)cc34)oc12,-1%,?,210%,-15,?,-1%
CCC1OC(=O)CC(O)C(C)[C@@H](O[C@@H]2OC(C)[C@H](O[C@@H]3C[C@@](C)(O)C(O)C(C)O3)C(N(C)C)C2O)[C@H](CC=O)CC(C)C(=O)/C=C/C(C)=C/[C@@H]1COC1OC(C)C(O)C(OC)[C@@H]1OC (some centres not stated),/,/,-6%,/,2%,/
N#CC(C#N)=C(C#N)c1ccc(Nc2ccccc2)cc1,?,10µM*,?,-90*,?,?
CSCCC(c1nnnn1-c1c(C)cccc1C)N1CCC(n2c(=O)[nH]c3ccccc32)CC1 (configuration not stated),/,26µM*,/,23,/,18µM*
Cc1ccc(S(=O)(=O)N(C)C[C@H]2Oc3ncc(Br)cc3C(=O)N([C@H](C)CO)C[C@@H]2C)cc1,/,-30%,/,-5,/,23µM*
COc1ccccc1C1C([N+](=O)[O-])=C(N)Oc2c1c(=O)oc1ccccc21 (configuration not stated),?,23%,-15%,-17,-2%,0%
CN(C)CCN=Cc1c(O)n(CCC2=CCCCC2)c(=O)[nH]c1=O,1%,-3%,-4%,-18,-1%,14%
O=C(/C=C/c1ccc2c(c1)OCO2)c1c(O)n(CCC2=CCCCC2)c(=O)[nH]c1=O,-15%,?,0%,0,1.8µM*,5.8µM*
C=CCn1c(O)c(C(C)=Nc2ccc(C(=O)O)cc2)c(=O)[nH]c1=O,-14%,10%,-41%,21,-10%,2%
CCN(CC)c1ccc(CNCCc2ccccc2F)cc1,?,?,7%,-92*,?,16µM*
N#Cc1ccc(CN2CCC3(CC2)CCN(C(=O)Oc2ccccc2)CC3)cc1,/,-1%,/,/,/,-21%
CC1(C)CCCN1CCC(C(N)=O)(c1ccccc1)c1ccccc1,/,-8%,-9%,-10,-2%,-10%
O=C(c1cn(Cc2ccccc2F)c2ncccc12)C(F)(F)F,5%,-2%,-5%,-10,9%,-25%
CN1C2c3ccccc3C3C4c5ccccc5C(C31)C(C2[N+](=O)[O-])N4C (configuration not stated),5%,-8%,-4%,11,13%,?
SMILES,BCR signal inh,DT40 TDP1 CPT,SW480 rerep,IL-1B inflam inh,MCF10A rerep,TDP1 cell noCPT
Cc1cc(OC(=O)N(C)C)nc(-c2ccc(C)c(Cl)c2)n1,3%,0%,-9%,-15,26%,-26%
Cc1ccc(NC(=O)c2cnc(N3CCN(c4ccccn4)CC3)c3ccccc23)c(Br)c1,?,15µM*,?,-28,18µM*,13µM*
CCOc1ccc(OC(=O)c2ccc3c(=O)n4c(nc3c2)CCC4)cc1,1%,?,-2%,-2,15%,?
Cc1ccc(Cn2cccc(C(=O)Nc3ccc4c(c3)OCO4)c2=O)cc1,-7%,-24%,/,/,/,-17%
C[C@@H]([C@@H](O)c1ccccc1)N(C)C(=O)Cc1ccccc1,/,7%,-3%,15,6%,-15%
CC(NC(=O)CNC(=S)N(Cc1ccccc1)Cc1cccnc1)c1ccccc1 (configuration not stated),16%,?,-5%,-12,9%,?
O=[N+]([O-])C1=CC=C2C(=NC3(CCCCC3)N2O)C1=NCCO,?,-27%,-5%,5,7%,-26%
CC(=O)O[C@H]1CC[C@@]2(C)C(=CC[C@H]3[C@@H]4CC[C@H](C(C)=O)[C@@]4(C)CC[C@@H]32)C1,/,?,?,1,28%,16µM*!
NC(=O)c1c(NC(=O)c2ccc(S(=O)(=O)N(CCCl)CCCl)cc2)sc2c1CCCCC2,0%,10µM*,?,33,1%,15µM*
COc1cc2[nH]c(=O)n(Cc3ccc(C(=O)N4CCN(c5ccc(Cl)cc5)CC4)cc3)c(=O)c2cc1OC,/,3.3µM*,/,/,/,2.9µM*
CCn1ccnc1CN1CCCC(C(=O)c2ccc(OC)cc2OC)C1 (configuration not stated),-1%,?,-5%,20,7%,?
CC12CN3CCN(C1)CC(C)(C3)C2=NN,8%,13%,10%,/,?,-19%
Clc1ccc(CSC(Cn2ccnc2)c2ccc(Cl)cc2Cl)cc1 (configuration not stated),?,?,?,-10,?,18µM*
CN(c1ccc(OCC(=O)N2CCN(C/C=C/c3ccccc3)CC2)cc1)S(=O)(=O)c1cccs1,-28%,13µM*,?,-5,?,5.8µM*
CCCCC(=O)Nc1c(C(=O)N2CCN(c3ccccc3F)CC2)oc2ccccc12,/,15µM*,/,/,/,9.2µM*
CC(C)(C)c1nc(NCc2ccc3c(c2)OCO3)c2nnn(Cc3ccccc3Cl)c2n1,?,-16%,-5%,13,-3%,?
CCCNC(=O)c1c(N)n(Cc2ccc3c(c2)OCO3)c2nc3ccccc3nc12,?,-4%,3.3µM*,0,0.65µM*,-9%
COc1ccc(-c2nn(CCC#N)cc2C(=O)Nc2ccc(C(C)=O)cc2)cc1[N+](=O)[O-],?,-2%,0%,-3,8%,-22%
